Experiment [1] addresses Peroxisome proliferator-activated receptor delta (Homo sapiens) (UniProt Q03181). Kind of experiment: qHTS assay to identify small molecule agonists of the peroxisome proliferator-activated receptor delta (PPARd) signaling pathway (AID 743212; calls by dose curve). In short, it runs like this:
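GeneBLAzer PPARd UAS-bla HEK293H cells (beta-lactamase reporter under UAS control), plated and rested 5 h at 37 C, then exposed to compounds in DMSO at 37 C; LiveBLAzer B/G FRET substrate added, 2 h room temperature, fluorescence read.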
(Quantitative high-throughput screening tests each substance at several concentrations.)

The nature of experiment [2]: qHTS assay to identify small molecule antagonists of the peroxisome proliferator-activated receptor delta (PPARd) signaling pathway - cell viability counter screen (AID 743213). Further: nearly all actives have a fitted effect of over 50% in size. Further: potency means the concentration at half of the fitted maximal effect. In short, it runs like this: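 Cytotoxicity counter screen: CellTiter-Glo luminescence read 30 min after addition, in the same wells as the reporter assay. There, PPARd UAS-bla HEK293H cells (3000/well) were treated 17 h at 37 C with compound and 300 nM L165041.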

Experiment [3] addresses Peroxisome proliferator-activated receptor delta (Homo sapiens) (UniProt Q03181). As to the kind of experiment: qHTS assay to identify small molecule antagonists of the peroxisome proliferator-activated receptor delta (PPARd) signaling pathway (AID 743215; active means well fitted inhibition curve with a large enough effect in the signal ratio in the repeat runs, not every such curve was filed as active; the % refers to the signal ratio;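 further: cells stimulated with agonist L165041 at 300 nM final during compound exposure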; further: potency means the concentration at half of the fitted maximal effect; on ratio activity, negative = inhibition: series mostly up to about 62 µM). In outline: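 HEK293H UAS-bla, PPARd; agonist L165041 300 nM final with cpd in DMSO; 37 C 17 h; FRET substrate, RT 2 h; fluorescence intensity.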

Experiment [4] can be described thus: qHTS assay to identify small molecule agonists of the farnesoid-X-receptor (FXR) signaling pathway - cell viability counter screen (AID 743218). Further: nearly all actives have a fitted effect of over 45% in size. Further: potency means the concentration at half of the fitted maximal effect. In outline: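 Parallel cytotoxicity test: compound-treated (16 h, 37 C) HEK 293T FXR-bla reporter cells were lysed with CellTiter-Glo and luminescence recorded.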
Experiment [5] in a line: qHTS assay to identify small molecule antagonists of the farnesoid-X-receptor (FXR) signaling pathway - cell viability counter screen (AID 743221; active means well fitted cell-killing curve with a large enough effect in the repeat runs, not every such curve was filed as active; further: nearly all actives have a fitted effect of over 50% in size; further: potency means the concentration at half of the fitted maximal effect). In short, it runs like this: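 GeneBLAzer FXR-UAS-bla HEK 293T cells, compound plus chenodeoxycholic acid (50 uM final), 16 h at 37 C. CellTiter-Glo added to the same wells after the beta-lactamase read; luminescence read after 30 min at room temperature as viability.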

The target in experiment [6] is Vitamin D3 receptor (Homo sapiens) (UniProt P11473). Kind of experiment: qHTS assay to identify small molecule agonists of the vitamin D receptor (VDR) signaling pathway (AID 743222; calls by dose curve). In outline:
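In VDR-bla cells, compound-induced beta-lactamase expression is quantified by FRET substrate fluorescence. Treatment lasts 16 h at 37C; substrate develops 2 h at room temperature.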

Experiment [7] can be described thus: qHTS assay to identify small molecule agonists of the vitamin D receptor (VDR) signaling pathway - cell viability counter screen (AID 743224). Further: nearly all actives have a fitted effect of over 50% in size. Further: potency means the concentration at half of the fitted maximal effect. On activity change, negative = cytotoxicity: series mostly up to about 63 µM. In outline: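 Plated VDR-bla cells (4 h, 37C) received compound, incubated 16 h, then LiveBLAzer substrate 2 h RT; CellTiter-Glo added afterwards, luminescence read at 30 min.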
The target of experiment [8] is Vitamin D3 receptor (Homo sapiens) (UniProt P11473). As to the kind of experiment: qHTS assay to identify small molecule antagonists of the vitamin D receptor (VDR) signaling pathway (AID 743223; active means well fitted inhibition curve with a large enough effect in the signal ratio in the repeat runs, not every such curve was filed as active; the % refers to the signal ratio). In outline:
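VDR-bla cells were treated with compound plus 3 nM final 1alpha,25-dihydroxyvitamin D3 for 16 h at 37C. Beta-lactamase reporter read by B/G FRET substrate fluorescence after 2 h at room temperature. qHTS format.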

Experiment [9] concerns the target Bile acid receptor (Homo sapiens) (UniProt Q96RI1). Kind of experiment: qHTS assay to identify small molecule antagonists of the farnesoid-X-receptor (FXR) signaling pathway (AID 743217; active means well fitted inhibition curve with a large enough effect in the signal ratio in the repeat runs, not every such curve was filed as active; the % refers to the signal ratio). In outline:
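GeneBLAzer FXR-UAS-bla HEK 293T, CDCA-stimulated (50 uM final). Compound treatment 16 h, 37 °C. Detection: beta-lactamase cleavage of B/G FRET substrate, fluorescence.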

The target is the same in experiment [10]. As to the kind of experiment: qHTS assay to identify small molecule agonists of the farnesoid-X-receptor (FXR) signaling pathway (AID 743220; active means well fitted activation curve with a large enough effect in the signal ratio in the repeat runs, not every such curve was filed as active; the % refers to the signal ratio). In short, it runs like this: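 Beta-lactamase reporter under UAS control in GeneBLAzer FXR HEK 293T cells (5000/well) measured with LiveBLAzer FRET substrate after 2 h at room temperature. Compound exposure lasted 16 h at 37C.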

The structures appear in SMILES notation. Several values for one entry are separate records, joined by “and”; a condition that tells them apart may be missing. Identical values can stand only once. Records with an inconclusive call do not appear. A structure can be active in one record and inactive in another. Activity calls are given as the source filed them. Unless noted, the call rests on the fitted dose curve; in most records, active means well fitted curve in the direction sought with a large enough effect in the repeat runs; inconclusive means weak or mixed curves; inactive means no such curve, though single readings can be large; an effect the other way counts as inactive or inconclusive.
On the % scale 0 is the no-effect control and ±100 the full control effect.

Peroxisome proliferator-activated receptor delta (Homo sapiens), sequence (Q03181 whole entry, looked up): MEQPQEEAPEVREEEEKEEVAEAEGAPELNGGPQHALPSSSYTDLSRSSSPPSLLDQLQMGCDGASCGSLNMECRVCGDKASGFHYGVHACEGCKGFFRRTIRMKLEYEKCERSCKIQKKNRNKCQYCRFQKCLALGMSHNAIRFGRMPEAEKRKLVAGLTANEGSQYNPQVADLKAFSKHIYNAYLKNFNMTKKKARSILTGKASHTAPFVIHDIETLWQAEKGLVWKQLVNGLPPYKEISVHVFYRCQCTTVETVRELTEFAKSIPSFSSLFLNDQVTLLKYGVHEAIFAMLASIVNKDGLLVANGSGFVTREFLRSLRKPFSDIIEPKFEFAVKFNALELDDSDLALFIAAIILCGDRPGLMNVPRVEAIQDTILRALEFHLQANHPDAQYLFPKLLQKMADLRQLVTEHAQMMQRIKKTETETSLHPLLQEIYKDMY
Bile acid receptor (Homo sapiens), sequence (Q96RI1 whole entry, looked up): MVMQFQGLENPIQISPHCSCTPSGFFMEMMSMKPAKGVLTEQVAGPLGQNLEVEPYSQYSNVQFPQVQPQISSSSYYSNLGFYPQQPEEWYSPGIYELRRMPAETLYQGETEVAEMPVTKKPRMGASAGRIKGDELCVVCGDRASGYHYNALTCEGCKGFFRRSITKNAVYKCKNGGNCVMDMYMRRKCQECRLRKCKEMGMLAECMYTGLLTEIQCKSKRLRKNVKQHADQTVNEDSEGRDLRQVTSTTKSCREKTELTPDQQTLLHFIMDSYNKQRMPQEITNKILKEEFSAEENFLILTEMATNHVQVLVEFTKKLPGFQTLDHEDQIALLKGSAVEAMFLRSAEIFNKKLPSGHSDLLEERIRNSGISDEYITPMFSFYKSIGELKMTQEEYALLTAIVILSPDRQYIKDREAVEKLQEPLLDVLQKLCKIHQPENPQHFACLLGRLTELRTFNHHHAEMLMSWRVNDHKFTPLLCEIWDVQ
Vitamin D3 receptor (Homo sapiens), sequence (P11473 whole entry, looked up): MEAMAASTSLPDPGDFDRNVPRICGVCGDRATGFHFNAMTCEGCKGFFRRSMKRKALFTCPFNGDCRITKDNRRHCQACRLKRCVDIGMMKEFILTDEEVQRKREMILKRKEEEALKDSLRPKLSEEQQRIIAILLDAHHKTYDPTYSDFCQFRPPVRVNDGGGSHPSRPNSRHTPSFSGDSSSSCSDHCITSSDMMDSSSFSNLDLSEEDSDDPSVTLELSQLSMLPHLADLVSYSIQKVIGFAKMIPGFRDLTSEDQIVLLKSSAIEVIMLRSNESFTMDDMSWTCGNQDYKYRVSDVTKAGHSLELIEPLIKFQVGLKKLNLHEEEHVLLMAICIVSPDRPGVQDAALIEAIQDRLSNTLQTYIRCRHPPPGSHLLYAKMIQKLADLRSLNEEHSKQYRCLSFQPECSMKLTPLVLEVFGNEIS

For the molecule `CC(C)(O)CCC(C)(C)O`, the Potency entry in experiment [1], in [2], in experiment [3], in experiment [4], in experiment [5] and in [6] was “inactive” throughout. In addition, the Potency entry in experiment [7] is “inactive”.
Consider `C[N+]1([O-])CCOCC1`, for which the Potency entry in [1], in [2], in [3], in [5], in experiment [6] and in experiment [8] was “inactive” each time. In addition, in experiment [7], the Potency result is “inactive”.
Consider `[Cl][In]([Cl])[Cl]`, for which the Potency entry in experiment [1], in [2], in [3], in experiment [4], in experiment [5] and in experiment [6] was “inactive” throughout. Further, the Potency entry in experiment [7] is “inactive”.
As to `CC(=O)CC(=O)Nc1ccc2[nH]c(=O)[nH]c2c1`, the Potency result in [1], in experiment [2], in [3], in [9], in [4] and in experiment [10] was “inactive” throughout. The Potency entry in experiment [5] and in [7] was “inactive” in each case.
Take `Clc1ccc2c(c1)C(N1CCNCC1)=Nc1ccccc1O2`: the Potency result in experiment [1], in [3] and in experiment [5] was “inactive” in each case. The Potency in experiment [2] was 2.19 µM (active) and inactive; in [4], 38.9 µM (active).
Consider `CC(C)(C)c1cc(C(C)(C)C)c(O)c(C(C)(C)C)c1`, for which the Potency result in experiment [1], in experiment [2], in experiment [3], in experiment [10] and in experiment [5] was “inactive” each time. The Potency in [7] was 38.9 µM (active).
As to `O=C(O)c1cccc(C(=O)O)c1`, the Potency entry in [1], in experiment [2], in [3], in experiment [9], in [4] and in experiment [10] was “inactive” in each case. In addition, the Potency entry in [5] and in [7] was “inactive” throughout.
Consider `Oc1c(Cl)cc(Cl)cc1Sc1cc(Cl)cc(Cl)c1O`, for which the Potency result in [1], in experiment [10] and in experiment [6] was “inactive” throughout. The Potency was 49.1 µM (active) and 19.5 µM (active) in experiment [2]; 21.9 µM (active) and 17.4 µM (active) and inactive in [3]; 15.5 µM (active) in [4]; 27.6 µM (active) in [5]; 21.9 µM (active) and 44.4 µM (active) and inactive in [7].
`CC(=O)C1=C(C)[C@@H]2C[C@@]3(C1)[C@H](C)CC[C@H]3C2(C)C`: the Potency entry in experiment [1], in [2], in experiment [3], in experiment [9], in [10] and in [5] was “inactive” throughout. The Potency result in experiment [6] and in experiment [7] was “inactive” throughout.
`O=C(Cl)c1cccc(C(=O)Cl)c1`: the Potency result in experiment [1], in experiment [2], in experiment [3], in experiment [4], in experiment [5] and in experiment [6] was “inactive” in each case. Moreover, the Potency result in experiment [7] is “inactive”.
In the case of `O=Cc1ccc(Cl)cc1`, the Potency entry in [1], in experiment [2], in experiment [3], in experiment [4], in experiment [5] and in [6] was “inactive” throughout. The Potency entry in experiment [8] and in [7] was “inactive” each time.
With `COC(=O)c1cccc(C(=O)OC)c1`, the Potency entry in experiment [1], in [2], in experiment [3], in experiment [5], in [6] and in experiment [8] was “inactive” each time. Besides, the Potency entry in experiment [7] was “inactive”.
As to `CCC(=O)/C=C/C1C(C)=CCCC1(C)C` (configuration not stated), the Potency entry in experiment [1], in experiment [2], in experiment [3], in experiment [9], in experiment [4] and in experiment [10] was “inactive” throughout. The Potency result in experiment [5], in [6] and in experiment [7] was “inactive” in each case.
Take `NC12CC3CC(CC(C3)C1)C2`: the Potency result in [1], in experiment [2], in experiment [3], in experiment [4], in [5] and in [6] was “inactive” in each case. The Potency result in experiment [7] was “inactive”.
In the case of `CC[C@]1(O)C[C@@H]2CN(CCc3c([nH]c4ccccc34)[C@@](C(=O)OC)(c3cc4c(cc3OC)N(C)[C@H]3[C@@](O)(C(=O)OC)[C@H](OC(C)=O)[C@]5(CC)C=CCN6CC[C@]43[C@@H]65)C2)C1`, the Potency result in experiment [1], in [2], in experiment [3], in experiment [4], in experiment [5] and in [6] was “inactive” in each case. Further, the Potency entry in [7] was “inactive”.
Turning to `CCN1CCCC1CNC(=O)c1cc(S(=O)(=O)CC)c(N)cc1OC` (configuration not stated), the Potency entry in [2], in experiment [3], in [4], in [5], in experiment [6] and in experiment [8] was “inactive” in each case. Also, the Potency result in experiment [7] was “inactive”.
Take `Cc1ccnc2c1NC(=O)c1cccnc1N2C1CC1`: the Potency result in [2], in experiment [3], in experiment [9], in [10], in experiment [5] and in [6] was “inactive” in each case. For the same molecule, the Potency result in [8] and in experiment [7] was “inactive” in each case.
In the case of `CC1COC(=O)O1` (configuration not stated), the Potency entry in experiment [1], in experiment [2], in experiment [9], in experiment [4], in experiment [10] and in [5] was “inactive” each time. Moreover, the Potency result in experiment [6] and in [7] was “inactive” throughout.
Consider `CCOC(=O)C(C)C(C)=O` (configuration not stated), for which the Potency entry in [1], in experiment [2], in experiment [3], in experiment [5] and in experiment [7] was “inactive” throughout.
With `CCOc1ccccc1C(N)=O`, the Potency entry in experiment [2], in [3], in experiment [9], in [4], in [10] and in [5] was “inactive” throughout. Further, the Potency result in experiment [6], in experiment [8] and in experiment [7] was “inactive” in each case.
As to `CCCCN(CCO)CCCC`, the Potency entry in experiment [2], in experiment [3], in experiment [9], in experiment [10], in [5] and in experiment [6] was “inactive” throughout. In addition, in experiment [7], the Potency result is “inactive”.
Regarding `NNCCc1ccccc1`, the Potency result in [1], in experiment [2], in experiment [3], in [5], in [6] and in experiment [8] was “inactive” in each case. In experiment [7], the Potency result was “inactive”.
Consider `CCC[C@H](N[C@@H](C)C(=O)N1[C@H](C(=O)O)C[C@@H]2CCCC[C@@H]21)C(=O)OCC`, for which the Potency entry in experiment [1], in experiment [2], in experiment [9], in experiment [10], in experiment [5] and in [7] was “inactive” in each case.
On to `NC(Cc1ccc(Cl)cc1)C(=O)O` (configuration not stated), for which the figures for the viability change, negative = cytotoxic in [2] and in experiment [4] were 1.71% [at 0.575 µM] (inactive) and 0.639% [at 0.55 µM] (inactive), respectively. For the same molecule, in experiment [3], the ratio activity, negative = inhibition was 5.74% [at 0.575 µM] (inactive). Moreover, the activity change, negative = inhibition in experiment [9] was 10.5% [at 0.55 µM] (inactive). For the same molecule, the activation in experiment [10] is 2.17% [at 0.55 µM] (inactive); in experiment [6] it was 0.21% [at 0.554 µM] (inactive). Also, the activity change, negative = cytotoxicity in experiment [5] was 5.76% [at 0.55 µM] (inactive); in [7], 2.72% [at 0.55 µM] (inactive).
Consider `c1ccc2c(c1)CCCC2C1=NCCN1` (configuration not stated), for which the Potency result in experiment [2], in experiment [3], in experiment [9], in experiment [4], in experiment [10] and in experiment [5] was “inactive” throughout. In addition, the Potency result in [6] and in [7] was “inactive” throughout.
